Activity calls are given as the source filed them.
What was measured:
[1] = optical density shifts of acrAB sulA E. coli – strain DRC41, OD650, 48 h, E. coli filamentation inducer project, primary screen (AID 1152); conditions: higher = more signal, called active from +8 up or from −8 down;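 further: E. coli MC1000 strain DRC41 lacking acrAB efflux pump and sulA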
[2] = probe aLefty1 binding on compound microarray – biochemical, small-molecule microarray, 635/667 nm fluorescence, primary screen (AID 1153); conditions: higher = more signal;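 further: score merges spot fluorescence with signal-to-noise ratio from the scanned slide images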
[3] = plasmodial surface anion channel blockers, osmotic lysis – cell-based, P. falciparum Indochina, OD700, 1 h, primary screen (AID 1154); conditions: P. falciparum Indochina infected RBC osmotic lysis, higher = more signal, called active from +8 up or from −8 down
[4] = plasmodial surface anion channel blockers, osmotic lysis – cell-based, P. falciparum Indochina, OD700, 2 h, primary screen (AID 1155);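 further: lysis reports solute entry through the parasite surface anion channel PSAC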; conditions: P. falciparum Indochina infected erythrocytes, higher = more signal, called active from +8 up or from −8 down
[5] = changes in parasitized red cell lysis, either direction – P. falciparum Indochina, OD700, 3 h, PSAC antagonist project, primary screen (AID 1156); conditions: P. falciparum-infected erythrocytes, osmotic lysis, higher = more signal, called active from +8 up or from −8 down
[6] = plasmodial surface anion channel blockers, osmotic lysis – cell-based, P. falciparum Indochina, OD700, 18 h, primary screen (AID 1157); conditions: P. falciparum Indochina infected erythrocytes, osmotic lysis OD700, 18 h; higher = more signal, called active from +8 up or from −8 down
[7] = S6 kinase pathway phospho-S6 level changes – cell-based, A549, cytoblot, luminescence, serum-stimulated, primary screen (AID 1158); conditions: 5 h, higher = more signal;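 further: serum-stimulated A549 lung adenocarcinoma cells; signal is phosphorylated S6 detected by cytoblot immunostaining with HRP secondary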
[8] = biological target: NADPH oxidase 2 (Homo sapiens) (UniProt P04839); assay: compounds shifting NOX2 Amplex Red fluorescence – cell-based, HEK293-NOX2, PMA-stimulated, NOX inhibitor project, primary screen (AID 1159); conditions: 45 min, higher = more signal, called active from +8 up or from −8 down; further: test concentration not given here
[9] = biological target: NADPH oxidase 4 (Homo sapiens) (UniProt Q9NPH5); assay: compounds shifting NOX4 Amplex Red fluorescence – cell-based, HEK293-NOX4, tetracycline-induced, NOX inhibitor project, primary screen (AID 1160); conditions: HEK293-NOX4, Amplex Red H2O2 fluorescence, 45 min; higher = more signal, called active from +8 up or from −8 down
[10] = biological target: NADPH oxidase 5 (Homo sapiens) (UniProt Q96PH1); assay: compounds shifting NOX5 Amplex Red fluorescence – cell-based, HEK293-NOX5, NOX inhibitor project, primary screen (AID 1161); conditions: HEK293-NOX5, ionomycin, 45 min, higher = more signal
[11] = compound effects on lung adenocarcinoma cell viability – A549, calcein-AM fluorescence, 48 h, basal, profiling panel (AID 1162); conditions: higher = more signal; further: test concentration not given here
[12] = compound effects on differentiated 3T3-L1 adipocyte viability – cell-based, 3T3-L1 adipocytes, calcein-AM fluorescence, 48 h, basal, profiling panel (AID 1163); conditions: 3T3-L1 adipocytes viability, higher = more signal; further: test concentration not given here
[13] = compound effects on hepatocellular carcinoma cell viability – HepG2, calcein-AM fluorescence, 48 h, basal, profiling panel (AID 1164); conditions: higher = more signal; further: test concentration not given here
[14] = compound effects on multiple myeloma cell viability – MM1S, calcein-AM fluorescence, 48 h, basal, profiling panel (AID 1165); conditions: higher = more signal; further: test concentration not given here
[15] = calcein-AM signal in unstimulated myeloma cells – cell-based, calcein-AM fluorescence, 48 h, PK04 Diversity Set, profiling panel (AID 1166); conditions: RPMI8226 myeloma viability, higher = more signal;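 further: cells grown under basal conditions without added stimulus; test concentration not given here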
[16] = JC-1 mitochondrial signal, unstimulated HepG2 cells – cell-based, JC-1 fluorescence, 24 h, 100 nL compound, profiling panel (AID 1167); conditions: HepG2 mitochondrial potential, higher = more signal; further: test concentration not given here
[17] = JC-1 mitochondrial signal, unstimulated adipocytes – cell-based, JC-1 fluorescence, 3T3-L1 adipocytes, 24 h, 100 nL compound, profiling panel (AID 1168); conditions: JC-1 mitochondrial fluorescence, higher = more signal, called active from +8 up or from −8 down; further: test concentration not given here
[18] = JC-1 mitochondrial signal, unstimulated myeloma cells – cell-based, JC-1 fluorescence, RPMI8226, 24 h, 100 nL compound, profiling panel (AID 1169); conditions: JC-1 mitochondrial potential fluorescence, higher = more signal; further: test concentration not given here
[19] = JC-1 mitochondrial signal, unstimulated MM1S myeloma – cell-based, JC-1 fluorescence, 24 h, 100 nL compound, profiling panel (AID 1170); conditions: MM1S mitochondrial potential, higher = more signal; further: test concentration not given here
[20] = resazurin metabolic signal in A549 cells – cell-based, resazurin fluorescence, 24 h, PK04 Diversity Set, profiling panel (AID 1171); conditions: A549 viability, higher = more signal, called active from +8 up or from −8 down; further: test concentration not given here

NADPH oxidase 5 (Homo sapiens), sequence (Q96PH1 whole entry, looked up): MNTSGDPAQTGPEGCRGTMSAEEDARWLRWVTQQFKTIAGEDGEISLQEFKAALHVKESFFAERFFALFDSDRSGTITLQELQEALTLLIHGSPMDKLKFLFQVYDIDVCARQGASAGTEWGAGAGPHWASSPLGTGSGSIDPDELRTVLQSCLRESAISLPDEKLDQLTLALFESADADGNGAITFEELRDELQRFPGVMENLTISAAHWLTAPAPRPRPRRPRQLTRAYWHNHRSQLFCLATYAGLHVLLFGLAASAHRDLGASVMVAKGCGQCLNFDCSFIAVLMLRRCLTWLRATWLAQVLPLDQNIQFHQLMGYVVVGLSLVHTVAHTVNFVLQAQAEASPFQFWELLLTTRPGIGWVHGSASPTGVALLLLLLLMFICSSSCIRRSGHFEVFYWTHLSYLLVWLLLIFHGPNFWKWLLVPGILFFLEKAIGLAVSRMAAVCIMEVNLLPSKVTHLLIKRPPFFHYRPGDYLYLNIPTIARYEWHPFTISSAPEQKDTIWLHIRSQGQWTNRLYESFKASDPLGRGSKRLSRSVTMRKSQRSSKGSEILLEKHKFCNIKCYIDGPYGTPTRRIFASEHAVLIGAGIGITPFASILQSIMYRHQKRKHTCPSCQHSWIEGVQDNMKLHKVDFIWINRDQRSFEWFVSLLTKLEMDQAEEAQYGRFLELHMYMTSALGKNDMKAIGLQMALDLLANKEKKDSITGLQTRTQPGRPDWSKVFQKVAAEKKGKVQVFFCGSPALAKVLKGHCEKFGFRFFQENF
NADPH oxidase 4 (Homo sapiens), sequence (Q9NPH5 whole entry, looked up): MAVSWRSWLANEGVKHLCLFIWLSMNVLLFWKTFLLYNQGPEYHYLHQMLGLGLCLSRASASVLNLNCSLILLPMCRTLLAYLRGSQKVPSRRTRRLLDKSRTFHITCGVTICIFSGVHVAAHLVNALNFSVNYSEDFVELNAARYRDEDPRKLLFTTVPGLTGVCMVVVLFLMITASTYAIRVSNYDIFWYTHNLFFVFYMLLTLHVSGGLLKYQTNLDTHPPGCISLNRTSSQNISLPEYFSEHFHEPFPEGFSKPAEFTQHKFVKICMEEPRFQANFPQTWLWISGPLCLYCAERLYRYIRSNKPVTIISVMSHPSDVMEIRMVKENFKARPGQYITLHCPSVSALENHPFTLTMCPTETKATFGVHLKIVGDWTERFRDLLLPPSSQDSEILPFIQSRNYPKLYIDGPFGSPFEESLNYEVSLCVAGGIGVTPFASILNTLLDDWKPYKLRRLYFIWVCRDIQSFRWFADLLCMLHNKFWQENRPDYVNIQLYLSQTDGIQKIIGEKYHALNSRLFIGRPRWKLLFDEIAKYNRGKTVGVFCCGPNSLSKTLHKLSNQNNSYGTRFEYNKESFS
NADPH oxidase 2 (Homo sapiens), sequence (P04839 whole entry, looked up): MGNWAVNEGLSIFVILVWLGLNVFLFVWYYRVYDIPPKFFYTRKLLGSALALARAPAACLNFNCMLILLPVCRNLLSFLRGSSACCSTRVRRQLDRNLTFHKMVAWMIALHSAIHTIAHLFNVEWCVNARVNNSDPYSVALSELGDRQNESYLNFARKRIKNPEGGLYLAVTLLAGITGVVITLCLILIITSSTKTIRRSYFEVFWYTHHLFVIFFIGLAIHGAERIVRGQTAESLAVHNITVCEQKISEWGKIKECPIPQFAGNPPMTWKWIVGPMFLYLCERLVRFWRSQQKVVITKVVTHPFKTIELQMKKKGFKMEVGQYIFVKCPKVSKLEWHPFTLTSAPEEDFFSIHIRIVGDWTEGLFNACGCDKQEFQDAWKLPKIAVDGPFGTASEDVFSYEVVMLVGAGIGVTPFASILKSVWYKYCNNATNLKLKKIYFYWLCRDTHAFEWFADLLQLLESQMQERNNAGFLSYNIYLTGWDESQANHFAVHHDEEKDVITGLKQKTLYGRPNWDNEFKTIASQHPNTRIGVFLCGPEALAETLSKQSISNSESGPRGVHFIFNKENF

Row | SMILES | z-score [1] | composite z-score [2] | z-score [3] | z-score [4] | z-score [5] | z-score [6] | z-score [7] | z-score [8] | z-score [9] | z-score [10] | z-score [11] | z-score [12] | z-score [13] | z-score [14] | z-score [15] | z-score [16] | z-score [17] | z-score [18] | z-score [19] | z-score [20]
1 | CCCCCN1CC=CC23O[C@@H]4C=CCOC(=O)[C@@H]4[C@H]2C(=O)N(CCO)[C@@H]3C1=O (stereo not given in full) | -0.23 (inactive) | -0.25 | 0.0674 (inactive) | 0.31 (inactive) | 0.266 (inactive) | 0.161 (inactive) | -0.53 | 1.52 (inactive) | 0.713 (inactive) | 1.23 | -0.479 | -0.609 | 0.0249 | 0.687 | -0.285 | -0.607 | 0.561 (inactive) | 0.174 | -0.15 | -0.0273 (inactive)
2 | COc1ccc([Si](C)(C)[C@@H]2[C@@H](CCn3cc([C@H](O)c4ccccc4)nn3)O[C@]3(C(=O)N(Cc4cccc(N5C(=O)c6cccc7cccc5c67)c4)c4ccccc43)[C@H]2C)cc1 | -0.603 (inactive) | 0.0056 | 1.8 (inactive) | 0.662 (inactive) | 1.1 (inactive) | 0.794 (inactive) | -0.256 | 1.08 (inactive) | 1.48 (inactive) | 2.2 | -0.381 | 0.0092 | 0.3 | -0.189 | -2.11 | 1.07 | -0.265 (inactive) | -0.681 | -0.193 | -1.26 (inactive)
3 | COCCCNC(=O)[C@@]1(Sc2ccc(C)cc2)CC(=O)N(Cc2ccccc2Cl)[C@@H]1c1ccc(CO)cc1I | -0.192 (inactive) | 0.0004 | 3.44 (inactive) | 0.325 (inactive) | -0.575 (inactive) | 0.181 (inactive) | -0.487 | 1.52 (inactive) | -1.12 (inactive) | 2.08 | 0.217 | 0.0816 | -0.115 | -1.88 | -2.32 | -0.51 | -0.695 (inactive) | -0.175 | -1.76 | -0.268 (inactive)
4 | [N-]=[N+]=NCc1ccccc1[C@H]1OC(c2ccc(OCCCO)cc2)=N[C@@]1(Cc1ccccc1)C(=O)NCCN1CCOCC1 | 0.694 (inactive) | 0.843 | 28.1 (active) | 22.1 (active) | 3.64 (inactive) | 3.74 (inactive) | -0.281 | 0.0323 (inactive) | 1.93 (inactive) | 1.58 | 0.526 | 1.06 | 0.688 | -2.51 | -1.2 | 1.51 | -0.0131 (inactive) | -0.815 | 0.45 | 1.19 (inactive)
5 | COC(=O)[C@@]1(Cc2ccc(F)cc2)[C@H]2c3cc(C(=O)N4CCCC4)n(C)c3C[C@H]2CN1C(=O)c1ccccc1 | -0.327 (inactive) | 0.603 | 2.59 (inactive) | 0.107 (inactive) | -0.105 (inactive) | 0.47 (inactive) | 0.305 | 0.282 (inactive) | -0.466 (inactive) | -0.565 | -0.893 | 0.502 | -0.429 | -1.63 | -1.01 | 1.29 | -1 (inactive) | -0.392 | -0.206 | 1.13 (inactive)
6 | C=C(CCCC)/C(=C/C[C@H](OC(C)=O)c1ccc(OCCO)cc1)c1cc(C(=O)OC)ccc1OC | 0.564 (inactive) | -0.0378 | 24.5 (active) | 7.58 (inactive) | 2.3 (inactive) | 1.48 (inactive) | 0.376 | -0.338 (inactive) | -0.759 (inactive) | -1.56 | 0.899 | 1.18 | 1.74 | -2.88 | -1.83 | 2.2 | 0.151 (inactive) | -0.864 | -0.957 | 1.09 (inactive)
7 | CO[C@H]1O[C@H](CO)[C@@H](OC(=O)Nc2ccc(C#N)cc2)[C@@H]2OC(=O)[C@H](Cc3cccc(Br)c3)C/C=C/C[C@@H](Cc3cccc(Br)c3)C(=O)O[C@@H]12 | 0.766 (inactive) | 0.941 | 1.52 (inactive) | -0.178 (inactive) | 0.842 (inactive) | 0.558 (inactive) | -0.257 | -1.59 (inactive) | 0.311 (inactive) | -0.214 | 1.31 | 0.685 | 1.29 | -1.71 | -0.487 | 1.73 | 1.74 (inactive) | -0.579 | -0.935 | -2.28 (inactive)
8 | COc1cc(NN2C(C(O)c3cc(OC)c(OC)c(OC)c3)C=CC3C(=O)N(c4ccccc4)C(=O)C32)cc(OC)c1OC (stereo not given) | -1.78 (inactive) | 1.02 | 2.73 (inactive) | -0.577 (inactive) | 1.27 (inactive) | -1.19 (inactive) | 1.07 | -3.35 (inactive) | -4.26 (inactive) | -6.87 | -0.94 | 0.641 | -0.455 | -0.881 | -0.373 | -0.132 | -0.768 (inactive) | -0.286 | -0.755 | -1.11 (inactive)

Reference: PubChem BioAssay
